Rows were chosen to be rich in hits. Some 22% of all compounds tested hit in one or more screens of this group.
Cycloheximide cs: counter-screen for Shiga toxin inhibitors: cycloheximide protein synthesis inhibition | cell reporter, cycloheximide protein synthesis inhibition counterscreen | actives 12% (n = 300,000) | max response, % | AID 2314; in the data active = max response mostly above about 13%, no sharp cut-off; inactive = mostly below about 14%; also: read at 38.3 µM for the half of the compounds with a filed dose
Pf growth 48h: inhibits P. falciparum growth in the first generation, 48 h; P. falciparum luciferase growth in erythrocytes, 48 h; Potency, µM (series often up to 28.7 µM), actives largely listed as inhibitors; actives 5.9% (n = 310,000); AID 504832
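Read-out is firefly luciferase luminescence from an integrated reporter in P. falciparum, so falling signal marks reduced parasite growth. Infected erythrocytes were at 2% hematocrit and 0.1% parasitemia (final) in Albumax-supplemented RPMI 1640.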
Pf growth 96h: P. falciparum growth inhibition at 96 hour, primary screen for plastid delayed-death inhibitors; P. falciparum luciferase reporter growth, 96 h; Potency, µM (titrated, usually from 28.7 µM), hits mostly inhibitors; actives 6.9% (n = 320,000)
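96 h incubation, 37 C, 5% CO2, of luciferase-reporter P. falciparum-infected RBCs (2% hematocrit, 0.05% parasitemia final) with test compounds; endpoint luminescence.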
LmPK inhibitor: inhibitors of Leishmania mexicana pyruvate kinase; Q27686; purified LmPK, Kinase-Glo ATP luminescence, 1 h; Potency, µM (series often up to 57.5 µM), hits mostly inhibitors; actives 0.37% (n = 290,000)
Target sequence (Q27686 whole entry, looked up): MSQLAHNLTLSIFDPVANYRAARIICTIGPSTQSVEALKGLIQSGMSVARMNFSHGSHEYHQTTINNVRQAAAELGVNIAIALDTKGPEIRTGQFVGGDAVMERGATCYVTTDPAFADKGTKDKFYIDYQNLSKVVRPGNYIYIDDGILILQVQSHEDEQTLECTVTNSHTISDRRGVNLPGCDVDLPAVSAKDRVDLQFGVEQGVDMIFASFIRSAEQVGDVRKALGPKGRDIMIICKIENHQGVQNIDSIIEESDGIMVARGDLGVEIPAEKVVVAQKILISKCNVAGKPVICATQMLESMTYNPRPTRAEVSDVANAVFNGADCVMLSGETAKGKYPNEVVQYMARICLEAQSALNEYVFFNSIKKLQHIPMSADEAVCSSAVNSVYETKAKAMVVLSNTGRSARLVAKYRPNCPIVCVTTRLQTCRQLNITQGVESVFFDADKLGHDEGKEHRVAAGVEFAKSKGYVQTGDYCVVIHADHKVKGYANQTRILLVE
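0.1 nM LmPK, 0.5 mM PEP, 0.1 mM ADP; 50 mM imidazole pH 7.2, 7 mM MgCl2, 50 mM KCl; 1 h RT. Kinase-Glo luminescence readout, normalized to no-enzyme (full inhibition) and uninhibited wells.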
Shiga toxin inh: Shiga toxin inhibition. inhibition, % at 38.7 µM. AID 2315. Vero cells, Shiga toxin protein synthesis inhibition reporter. actives 9.2% (n = 290,000); in the data active = inhibition mostly above about 28%, no sharp cut-off; inactive = mostly below about 43%
Hits are given with their value; n = inactive; u = inconclusive; x = no result shown; + = active, no number; [ ] = dose if it differs, or a comment. Unless noted, calls follow the shape of the dose curve; as a rule, active = well fitted inhibition curve with a large enough effect; inconclusive = small, poorly fitted or top-dose-only effect, or another doubt; inactive = no such curve, though single readings can be large or run the other way.

SMILES | Cycloheximide cs | Pf growth 48h | Pf growth 96h | LmPK inhibitor | Shiga toxin inh
O=[N+]([O-])c1cccc(-c2nnc(SCc3cccnc3)o2)c1 | 13.0 | n | n | n | n
CCC(=O)Nc1ccc(Oc2ccc3c(c2)C(=O)NC3=O)cc1 | n | n | x | n | n
COc1ccc(/C=N/N2C(=O)C3C4C=CC(CC4)C3C2=O)c(OC)c1 (configuration not stated) | 45 | n | n | n | 55
CC(=O)N1CCc2cc(Br)cc(S(=O)(=O)N3CCCCC3)c21 | n | 2.6µM | u | n | n
Cn1nnnc1SCC(=O)N1CCN(c2cccc(Cl)c2)CC1 | n | n | x | n | n
Cc1ccc(-c2csc(NC(=O)CCCc3cccs3)n2)cc1 | n | n | n | n | n
Cc1ccc(C(=O)Nc2cc([N+](=O)[O-])ccc2F)s1 | n | n | n | n | +
Nc1ccccc1OCCOc1ccccc1N | 20 | x | n | n | n
CC(=O)Oc1ccccc1C(=O)N(C1CCCCC1)C1CCCCC1 | n | u | n | n | n
CC(C)c1csc(CN2CCC(N3CCC(C(=O)N4CCOCC4)CC3)CC2)n1 | n | n | n | n | n
O=C(NCC1COc2ccccc2O1)c1ccccc1 (configuration not stated) | 50.3 | n | n | n | 102.7
O=C1CCNc2ccc(-c3ccccc3)cc21 | 37.5 | n | n | n | 74.8
CC(C)CC(COCc1cccc(C(F)(F)F)c1)N1CCN(C(=O)c2cccc(C(F)(F)F)c2)CCC1=O (configuration not stated) | n | u | 15µM | n | n
CS(=O)(=O)c1ccc2nc(NC(=O)c3cc(-c4ccccc4)nn3-c3ccccc3)sc2c1 | n | n | u | n | n
O=C(CCC(=O)c1ccc(Oc2ccccc2)cc1)Nc1ccc(C(=O)O)cc1 | n | n | u | n | n
O=C(Nc1ccn(Cc2ccccc2F)n1)c1ccc(COc2cccc(Br)c2)cc1 | 54 | x | u | n | 71
COc1ccc2oc(=N)c(C(=O)Nc3cccc(C)c3C)cc2c1 | 30 | n | u | n | 49
CC(C)C[C@H]1CN=C(N(C)C)N1CCCCc1ccccc1 | x | 5.2µM | u | x | x
O=S(=O)(c1ccc(-c2csc(-c3cccnc3)n2)cc1)N1CCCC1 | n | u | n | n | n
COc1ccc(N(CC(=O)NCc2ccc3c(c2)OCO3)C(=O)c2csnn2)cc1 | n | u | u | n | n
CN(C)C(CNC(=O)CNC(=O)c1ccc2ccccc2c1)c1ccccc1 (configuration not stated) | n | n | n | n | n
Cc1nc(C)c(NC(=O)N2CCc3ccccc32)cc1NC(=O)N1CCc2ccccc21 | n | u | x | n | n
Cc1ccc(NC(=O)C2OCCc3ccccc32)cc1 (configuration not stated) | 40 | n | n | n | 79
COc1ccc(CN2CCC(Oc3ccc(C(=O)N4CCCC4)cc3)CC2)c(F)c1 | n | n | u | n | n
N#Cc1cc(C(=O)c2cc(Cl)ccc2O)cn(-c2ccccc2)c1=O | n | 9.3µM | 1.9µM | n | n
SMILES | Cycloheximide cs | Pf growth 48h | Pf growth 96h | LmPK inhibitor | Shiga toxin inh
COc1ccc(/C=N/Nc2cc(C)nc(N3CCOCC3)n2)cc1OC | n | n | u | n | n
O=C(COc1ccc(Cl)cc1Cl)NC(=O)c1ccccc1 | n | n | n | n | n
O=[N+]([O-])/C=C/c1cn(Cc2ccc(Cl)cc2)c2ccccc12 | n | 3.7µM | u | n | n
COc1cccc(/C=N/NC(=O)CCc2c(C)n[nH]c2C)c1O | n | u | n | n | n
COc1ccc(O)c(C(=O)c2cc(C#N)c(=O)n(-c3c(C)n(C)n(-c4ccccc4)c3=O)c2)c1 | 22 | u | 9.3µM | n | n
CCn1c(SCC(=O)c2ccccc2)nnc1-c1cccnc1 | 44 | n | n | n | n
CCOC(=O)C1(Cc2ccccc2C)CCCN(Cc2cc(OC)c(O)c(OC)c2)C1 (configuration not stated) | 13 | u | n | n | 38
CCOC(=O)C1=C(C)Nc2nc3ccccc3n2C1c1ccc(O)cc1 (configuration not stated) | n | n | n | n | n
Clc1ccc(-c2nnc(CCc3ccccc3)o2)c(Cl)c1 | 41 | n | n | n | 90
CCOc1ccc(CCNC(=O)COC(=O)/C=C/c2ccco2)cc1OCC | n | 8.28µM | 7.38µM | n | n
CC(C)OC(=O)c1ccc(Cn2nnc3ccccc3c2=O)cc1 | 27 | x | x | n | 89
COc1ccc(-c2cc(C(=O)N(C)Cc3ccccc3F)c3ccccc3n2)cc1OC | n | n | n | n | n
Cc1ccc(NC2c3ncccc3C(=O)N2c2ccccc2C)cc1C (configuration not stated) | 22 | n | n | n | 72
CN(C)C(=O)C1Cc2ccccc2CN1S(=O)(=O)c1ccc(F)cc1 (configuration not stated) | n | n | 4.1µM | n | n
CC(C)(C)OC(=O)NCCc1nnc(S(=O)(=O)Cc2ccc(Cl)cc2Cl)o1 | 19 | n | n | n | n
CCOC(=O)c1ccccc1NC(=O)COC(=O)C1CC(=O)N(c2ccc3c(c2)OCCO3)C1 (configuration not stated) | x | n | n | x | x
Cn1ncc(Cl)c1C(=O)N1CCN(S(=O)(=O)c2ccc(Cl)s2)CC1 | n | n | n | n | n
Cc1nn(CCCC(=O)NCc2ccc(Cl)cc2)c(C)c1[N+](=O)[O-] | n | n | n | n | n
